Six1-Eya2 inh: qHTS Assay for Inhibitors of the Six1/Eya2 Interaction | AlphaScreen GST-Six1/His-Eya2 binding, biochemical; stronger effect = lower value | activity change, % (no concentration beside the values) | 0.56% of 360,000 active; in the data active means activity change below about -65%; inconclusive means mostly about -30% to -63%
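GST-Six1 + His-Eya2 (5X stock: 250/500 nM); Tris pH 8.0, 300 mM NaCl, 0.05% BSA, 0.02% Tween 20; GSH donor/Ni acceptor beads; 1 h 37 °C dark; AlphaScreen readout.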
JMJD2A Tudor: qHTS Assay for Inhibitors of JMJD2A-Tudor Domain; 4.4% of 390,000 active; Lysine-specific demethylase 4A (Homo sapiens), O75164; Potency, µM (top dose mostly 114 µM), usual class: inhibitors; AlphaScreen JMJD2A-Tudor / H3K4me3 peptide binding; further: nearly all actives have a fitted effect of over 50% in size
BAZ2B inh: qHTS Assay for Inhibitors of BAZ2B | 4.4% of 360,000 active | AlphaScreen BAZ2B-H3K14Ac peptide displacement | Potency, µM (top dose mostly 114 µM), usual class: inhibitors | Bromodomain adjacent to zinc finger domain protein 2B (Homo sapiens), Q9UIF8 | AID 504333, 2011; further: nearly all actives have a fitted effect of over 60% in size
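In this displacement format the biotinylated H3(5-23) peptide acetylated at Lys14 serves as ligand at 50 nM, with BAZ2B at 50 nM in PBS pH 7.4 containing 0.01% Tween-20. Donor and acceptor beads are 10 ug/mL final.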
G9a block: qHTS Assay for Inhibitors of Histone Lysine Methyltransferase G9a. G9a H3K9 monomethylation, AlphaScreen, 2 h. Potency, µM (top dose mostly 102 µM), hits mostly inhibitors. 8.8% of 350,000 active. AID 504332, 2011; further: nearly all actives have a fitted effect of over 75% in size
Target sequence (Q96KQ7 913-1193 limits assumed): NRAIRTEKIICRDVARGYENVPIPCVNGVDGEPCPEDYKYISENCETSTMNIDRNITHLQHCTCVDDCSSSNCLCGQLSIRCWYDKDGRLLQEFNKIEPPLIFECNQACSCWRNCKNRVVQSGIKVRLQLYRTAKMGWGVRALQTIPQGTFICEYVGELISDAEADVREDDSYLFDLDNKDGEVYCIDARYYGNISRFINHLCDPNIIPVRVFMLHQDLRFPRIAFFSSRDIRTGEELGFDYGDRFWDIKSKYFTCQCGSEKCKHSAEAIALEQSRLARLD
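AlphaScreen read-out: biotin-H3K9 peptide (500 nM) methylation by 20 nM enzyme with 20 uM SAM, 2 h at room temperature after 15 min compound preincubation; anti-monomethyl H3K9 antibody plus donor/acceptor beads, 10 min dark.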
CtBP-E1A inh: qHTS Assay for Inhibitors of the CtBP/E1A Interaction | 0.49% of 340,000 active | AlphaScreen GST-E1A/His-CtBP binding, 1536-well; stronger effect = lower value | AID 651724, 2012 | activity change, % (test concentration not listed) | CtBP / adenovirus E1A interaction (AlphaScreen); in the data active means activity change below about -65%; inconclusive means mostly about -30% to -63%
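Steps: dispense buffer (Tris pH 8.0, NaCl 300 mM, TCEP 1 mM, BSA, Tween 20); add 5X protein mix (GST-E1A, His-CtBP, 125 nM each); pin 23 nL compound; 2 h at 37 °C, dark; add 5X beads (50 ug/mL); 1 h; read.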
HP1b binding inh: HTS for Inhibitors of HP1-beta Chromodomain Interactions with Methylated Histone Tails; Chromobox protein homolog 1 (Homo sapiens), P83916; AlphaScreen HP1-beta / biotin-H3K9me3 peptide binding; Potency, µM (doses to about 114 µM), actives largely listed as inhibitors; 0.56% of 390,000 active; further: nearly all actives have a fitted effect of over 70% in size
Target sequence (P83916 whole entry, looked up): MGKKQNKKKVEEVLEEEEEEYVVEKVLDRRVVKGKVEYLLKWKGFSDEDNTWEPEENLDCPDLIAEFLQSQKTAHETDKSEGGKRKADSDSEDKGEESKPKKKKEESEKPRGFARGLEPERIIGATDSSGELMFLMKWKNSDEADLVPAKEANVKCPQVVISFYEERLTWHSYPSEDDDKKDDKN
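AlphaScreen: HP1-beta (50 nM) preformed 30 min with biotin-H3(1-18)K9me3 peptide (50 nM) in PBS pH 7.4, 0.01% Tween-20. Compound added for 30 min at RT, then streptavidin donor/nickel chelate acceptor beads (10 ug/mL) for 30 min.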
Each line names hits and unclear results; the compound was inactive in the other large screens. Only some compounds are listed: those with a hit (about 10% of all), similar ones and a draw of the others. Unless noted, the call rests on the fitted dose curve; in most records, active means well fitted inhibition curve with a large enough effect; inconclusive means small, poorly fitted or top-dose-only effect; inactive means no such curve, though single readings can be large or run the other way.

O=C(NNC(=O)c1csc(-c2cccs2)n1)c1ccc(Cl)cc1	none (no result: JMJD2A Tudor, BAZ2B inh, G9a block, HP1b binding inh)
O=C(CN1CCCC1)Nc1ccc(F)cc1	none (no result: G9a block)
CC1CCN(CCOCCOc2ccccc2-c2ccccc2)CC1	JMJD2A Tudor 3.2µM, BAZ2B inh inconclusive, G9a block 28µM, HP1b binding inh inconclusive
O=C1O/C(=C/c2ccccc2)c2ccccc21	none
Cc1cccc(Oc2cc(NC(=O)Cn3cnc([N+](=O)[O-])n3)cc([N+](=O)[O-])c2)c1	JMJD2A Tudor inconclusive, BAZ2B inh inconclusive, G9a block 14µM
Cn1c(=O)c2c(nc(SCC(=O)Nc3ccc(F)cc3)n2Cc2ccccc2F)n(C)c1=O	none (no result: Six1-Eya2 inh, CtBP-E1A inh)
Cc1ccc(NC(=O)c2ccc(NCCCN3CCC(C)CC3)c([N+](=O)[O-])c2)cc1F	JMJD2A Tudor 79µM, G9a block 71µM
COCCN(Cc1cc2cc(C)c(C)cc2nc1Cl)C(=O)Nc1ccccc1	none
Nc1nc(O)c(Sc2ccccc2[N+](=O)[O-])c(=O)[nH]1	G9a block 40µM
Cc1ccc(N2C(=O)[C@@H]3[C@H](C2=O)[C@H]2C=CC=NN2[C@@H]3C(=O)Nc2ccccc2)cc1	G9a block 7.1µM
O=C(CSc1nc(-c2ccc(F)cc2)cs1)NC(=O)NCc1ccco1	JMJD2A Tudor inconclusive, BAZ2B inh 50µM
CC(NC(=O)Nc1ccc(O)cc1)(C(F)(F)F)C(F)(F)F	G9a block 11.2µM, CtBP-E1A inh inconclusive
CCOc1ccc(N=Nc2c(=O)[nH]n3c(=O)cc(C)[nH]c23)cc1	Six1-Eya2 inh inconclusive, JMJD2A Tudor 56µM, BAZ2B inh 50µM, G9a block inconclusive, CtBP-E1A inh inconclusive
CN(C)c1ccc(C(=O)Nc2nc3c(s2)CCCC3)cc1	JMJD2A Tudor 79.4µM, BAZ2B inh inconclusive, G9a block 35.5µM, HP1b binding inh inconclusive
CC(C)Oc1ccc(CNS(=O)(=O)c2csc(C(N)=O)c2)cc1	none
CCN(CC)CCNC(=O)c1ccc(Sc2ccc(Cl)cc2)c(NC(C)=O)c1	none
COc1ccc(N2CCN(CCCNC(=O)C3(S(=O)(=O)c4ccc(Cl)cc4)CC3)CC2)cc1	JMJD2A Tudor 50.1µM, BAZ2B inh inconclusive, G9a block inconclusive, HP1b binding inh inconclusive
CNC(=S)N/N=C/c1ccc(N(C)C)cc1	none (no result: G9a block)
COc1ccc(CNC(=O)CCc2c(C)nc3c(c2C)c(=O)n(C)c(=O)n3C)cc1	none (no result: Six1-Eya2 inh, CtBP-E1A inh)
CN(CC1CCOCC1)C(=O)CC1C(=O)NCCN1Cc1cccc(Oc2ccccc2)c1 (stereo not drawn)	G9a block 35.5µM
CC(/C=N/Nc1nc(C)cc(C)n1)=C\c1ccc(C(C)C)cc1	G9a block 39.8µM, HP1b binding inh inconclusive
COC(=O)C1=C(C)NC(=O)C1(NC(=O)c1ccc(Cl)cc1)C(F)(F)F (stereo not drawn)	none (no result: Six1-Eya2 inh, CtBP-E1A inh)
CC1CCCN(CCOCCSc2ccccc2)C1 (stereo not drawn)	JMJD2A Tudor 2.5µM, G9a block 10µM, HP1b binding inh inconclusive
CC[N+](CC)(CCNC(=O)C(=O)NCC[N+](CC)(CC)Cc1ccccc1Cl)Cc1ccccc1Cl	none (no result: Six1-Eya2 inh, JMJD2A Tudor, BAZ2B inh, CtBP-E1A inh, HP1b binding inh)
C/C(=N\NC(=O)c1ccc(Cl)c(Cl)c1)c1ccccn1	Six1-Eya2 inh inconclusive, JMJD2A Tudor inconclusive, BAZ2B inh 7.9µM, CtBP-E1A inh inconclusive
Cc1noc(-c2ccccc2)c1NC(=O)Nc1ccc2nc([C@H]3C[C@H](O)[C@@H](CO)O3)[nH]c2c1	none (no result: JMJD2A Tudor, BAZ2B inh, G9a block, HP1b binding inh)
CCOCCCN1CN(Cc2ccco2)CNC1=S	G9a block 16µM
C=C(C)C(=O)OCCCCCCOc1ccc(C(=O)O)cc1	Six1-Eya2 inh inconclusive, JMJD2A Tudor 11.2µM, BAZ2B inh inconclusive, HP1b binding inh inconclusive
O=C(CN1C(=O)CCc2cc(S(=O)(=O)N3CCCCC3)ccc21)NCc1ccc(Cl)cc1	G9a block inconclusive (no result: Six1-Eya2 inh, CtBP-E1A inh)

Screening results deposited in PubChem by National Center for Advancing Translational Sciences (NCATS).
